Screening data as filed in PubChem.
Methyltransferases – Primary Screen for Target Class Profiling of Small Molecule Inhibitors of Methyltransferases. purified enzyme, MTase-Glo SAH luminescence; stronger effect = lower value. calls only at 40 µM. 25,000 compounds, 3.9% hits. AID 1745853, 2022; call rule not given here
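Each enzyme was reacted with SAM and its substrate, with compounds tested once at 40 uM; SAH formed was read by MTase-Glo luminescence.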
MTase-Glo counter – inhibits MTase-Glo coupling enzymes without methyltransferase | Potency, µM (titrated, usually from 57.3 µM), actives largely listed as inhibitors | 180 compounds, 6% hits | MTase-Glo coupled enzymes, SAH conversion luminescence, no MTase | shares compounds with Methyltransferases | AID 1745851; active means well fitted inhibition curve with a large enough effect
Large screens that a line does not name were inactive (follow-up assays come after a bar, where shown). The sample as a whole holds a higher share of hits than the screen did.

CC(C)CCn1c(=O)c2ccc(C(=O)NC(C)C)cc2n2c(=O)n(Cc3ccc(F)cc3)nc12	none
CCC(C)NC(=O)Cn1nc2n(C(C)C)c(=O)c3ccc(C(=O)NCC(C)C)cc3n2c1=O (configuration not stated)	none
Cc1cc(-c2cc3c(cn2)N(C)CCN(C)C3)ccn1	Methyltransferases active | MTase-Glo counter inactive
CC(C)Cn1c(=O)c2ccc(C(=O)NC(C)C)cc2n2c(=O)n(CC(=O)NC3CCCCC3)nc12	none
CN1C(=O)C(c2ccccc2)CC12CCN(c1ccnc(N)n1)CC2 (configuration not stated)	Methyltransferases active | MTase-Glo counter inactive
CC(C)OCCCn1c(=O)c2ccccc2n2c(SCc3cccc(Cl)c3)nnc12	none
COc1cc(O)cc(/C=C/c2ccc(O[C@@H]3O[C@H](CO)[C@@H](O)[C@H](O)[C@H]3O)cc2)c1	none
CCCN1C(=O)c2c(C(=O)NCCc3ccc(Cl)cc3)ncn2CC1(C)C(=O)NCc1ccc(F)cc1 (configuration not stated)	none
CCOC(=O)c1cc2n(n1)CC(C)(C(=O)NC1CCCC1)N(Cc1ccc(C)cc1)C2=O (configuration not stated)	none
CC1(C(=O)NCc2ccccc2)Cn2c(cc3ccccc32)C(=O)N1CCCc1ccccc1 (configuration not stated)	none
CCOC(=O)c1cc2n(n1)CC(C)(C(=O)NC1CCCC1)N(c1cccc(Cl)c1C)C2=O (configuration not stated)	none
CC(C)Cn1c(=O)c2ccc(C(=O)NC3CCCC3)cc2n2c(=O)n(Cc3ccc(F)cc3)nc12	none
Cc1ccc2c(c1)c1c3n2CCN(CC(O)CN2CCN(C(=O)c4ccco4)CC2)C3CCC1 (configuration not stated)	none
COc1ccc2cc3n(c2c1)CC(C)(C(=O)NC1CCCC1)N(CC(C)c1ccccc1)C3=O (configuration not stated)	none
CCc1ccc(N2C(=O)c3cc4sc(CC)cc4n3CC2(C)C(=O)NC2CCC(C)CC2)cc1 (configuration not stated)	none
COc1ccc(OC)c(S(=O)(=O)N2CCCCC2c2noc(COCC3CC3)n2)c1 (configuration not stated)	none
CCOC(=O)c1cc2n(n1)CC(C)(C(=O)NC1CCCC1)N(c1cccc(CC)c1)C2=O (configuration not stated)	none
COc1cccc(-c2ccccc2NC(=O)C2CCN(CC=C(C)C)CC2)c1	Methyltransferases active | MTase-Glo counter inactive
COc1ccc(CN2C(=O)c3cc(-c4ccc(C(C)C)cc4)nn3CC2(C)C(=O)NCCC(C)C)cc1 (configuration not stated)	none
COc1ccc(Sc2ccc(NC(=O)c3ccccc3Cl)cc2C#N)cc1	none
O=C(/C=C/c1ccc(O)cc1)OC[C@]12O[C@H]1[C@@H](O)[C@@H]1C=CO[C@@H](O[C@@H]3O[C@H](CO)[C@@H](O)[C@H](O)[C@H]3O)[C@@H]12	none
O=[S+]1([O-])NC2(CCCN(Cc3c(F)cccc3Cl)C2)COc2ccccc21 (configuration not stated)	Methyltransferases active | MTase-Glo counter inactive
Cn1c(=O)n(C)c2cc(S(=O)(=O)N3CCc4ccccc4C3)ccc21	none
COc1cccc(-c2cccc(C(=O)N3C[C@H](CO)C[C@H](CN(C)C)C3)c2)c1	Methyltransferases active | MTase-Glo counter inactive
Cc1ccc(NC(=O)Cn2nc3n(CCCOC(C)C)c(=O)c4ccccc4n3c2=O)cc1C	none
CC1CCCCC1NC(=O)C1(C)Cn2c(ccc2-c2ccco2)C(=O)N1CCCc1ccccc1 (configuration not stated)	none
CCc1ccc(N2C(=O)CSc3c(c4ccccc4n3C)C2C(=O)NCCC(C)C)cc1 (configuration not stated)	none
CN(Cc1ccccc1)C(=O)Cn1c(=O)oc2cc(S(=O)(=O)N3CCCCC3)ccc21	none
CCCn1c(=O)c2cc(F)ccc2n2c(SCC(=O)NC3CCCCC3)nnc12	none
Cc1[nH]c(=O)c(C#N)cc1-c1ccncc1	none
Cc1ccc(-c2cc(C(=O)Nc3ccc4c(c3)C(=O)N(C)C3=NCCN34)c3ccccc3n2)cc1C	none
CCc1ccc(NC(=O)CSc2nnc3n(Cc4ccc(C)cc4)c(=O)c4ccccc4n23)cc1	none
COCc1cc(NCCCNc2cccnc2)ncn1	Methyltransferases active | MTase-Glo counter inactive
